# Results published in PubChem BioAssay AID1063 (University of Pittsburgh Molecular Library Screening Center, 2008).
# In all, about 200,000 compounds went through this assay and about 18,000 (9%) were called active. Rule as the data show it: active = inhibition above about 50%; inactive = the rest. Shown is part of a subset that was picked to be rich in actives.
# Assay: antileishmanial activity against promastigotes – primary screen (AID 1063);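 also: promastigotes grown with compound for 44 hours at 28 °C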
# Conditions: Leishmania major promastigotes, resazurin fluorescence viability; at 10 µM; hits give high values
row,Structure (SMILES),inhibition
1,CCN(CC)C(=O)Cn1cc(S(=O)(=O)CC(=O)NCc2ccc3c(c2)OCO3)c2ccccc21,-2.2% (inactive)
2,Cc1ccc(NC(=S)N(CCN2CCCCC2)Cc2ccco2)cc1C,13.2% (inactive)
3,COc1ccccc1N1CCN(CCCCOc2ccc(F)cc2)CC1,-5.52% (inactive)
4,c1ccc(Nc2nc(N3CCOCC3)c3ccccc3n2)cc1,79.3% (active)
5,Cc1ccc2nc(COc3ccc(N(C)S(=O)(=O)c4ccccc4)cc3)cc(=O)n2c1,-0.08% (inactive)
6,CC1=NNC(=O)C1CCC(=O)N/N=C\c1ccc(Cl)c(Cl)c1 (stereo unspecified),-3.71% (inactive)
7,O=c1nc(N/N=C/c2ccco2)cn[nH]1,-3.61% (inactive)
8,Cc1ccc(-c2cc(C(F)(F)F)n3nc(C(=O)N4CCCC4)cc3n2)cc1,2.83% (inactive)
9,Cc1c(C(=O)N2CCOCC2)[nH]c2ccc(OCc3ccccc3)cc12,88.8% (active)
10,CC(CC(=O)Nc1ccccc1)n1ccnc1 (stereo unspecified),-7.2% (inactive)
11,Cc1c(Br)cc(C(=O)N2CCCCCC2)c(C)c1C,79% (active)
12,CCC1CCCCN1CCCNC(=O)Cn1nc(-c2ccccc2)ccc1=O (stereo unspecified),-4.42% (inactive)
13,COc1cc(/C=N/n2c(C)n[nH]c2=S)ccc1OCc1ccccc1,36.4% (inactive)
14,O=C(c1ccc(Cl)c([N+](=O)[O-])c1)N1CCN(c2ccccc2)CC1,-0.23% (inactive)
15,CCC1CCCCN1S(=O)(=O)Cc1ccccc1Cl (stereo unspecified),3.99% (inactive)
16,Cc1cc(C)cc(N(C(C)C(=O)Nc2c(C)n(C)n(-c3ccccc3)c2=O)S(C)(=O)=O)c1 (stereo unspecified),-3.81% (inactive)
17,CC1(c2ccccc2)CC(C)(C)N(C(=O)c2cc([N+](=O)[O-])cc([N+](=O)[O-])c2)c2ccccc21 (stereo unspecified),99.6% (active)
18,O=C(N/N=C/c1ccco1)c1ccc(NC(=O)C2CC2)cc1,5.98% (inactive)
19,CC(C)C(=O)Nc1cccc(NC(=S)NC(=O)C(c2ccccc2)c2ccccc2)c1,100% (active)
20,CC(C)(C)C(=O)NC(NC(=S)Nc1ccc(S(N)(=O)=O)cc1)C(Cl)(Cl)Cl (stereo unspecified),2.02% (inactive)
21,O=C(Nc1cccc([N+](=O)[O-])c1)Nc1ccc(Cl)cn1,-0.05% (inactive)
22,O=C(CSc1ccc(-c2ccco2)nn1)NCc1ccc2c(c1)OCO2,14% (inactive)
23,COc1ccc2ccccc2c1CNc1nnnn1C,1.31% (inactive)
24,C/C(=N\Nc1nc2ccccc2[nH]1)c1cccs1,77.2% (active)

row,Structure (SMILES),inhibition
1,COC(=O)c1cc2n(n1)CCCNC2=O,-4.96% (inactive)
2,COc1ccccc1NC(=O)C[n+]1ccccc1,-3.72% (inactive)
3,CCC(=O)c1ccc(OCC(O)CN2CCN(c3cccc(C(F)(F)F)c3)CC2)cc1 (stereo unspecified),13.7% (inactive)
4,O=C(N/N=C/c1cc([N+](=O)[O-])ccc1O)/C(=C\c1cccs1)NC(=O)c1ccccc1,85.6% (active)
5,COc1ccc(CCNC(=O)Cn2c(=O)n(CC3CCCO3)c(=O)c3ccccc32)cc1OC (stereo unspecified),-4.82% (inactive)
6,CCn1c(CNS(=O)(=O)c2ccc(Cl)cc2)n[nH]c1=S,-0.27% (inactive)
7,O=C(CCn1c(=O)[nH]c2ccccc2c1=O)NCCCN1CCN(c2cccc(Cl)c2)CC1,3.18% (inactive)
8,O=C(C1CCN(C2CCN(Cc3cccc4c3OCO4)CC2)CC1)N1CCOCC1,76.2% (active)
9,Cc1noc(C)c1/C=N/Nc1ccc2ccccc2n1,56.6% (active)
10,N#C/C(=C/c1ccc(N2CCOCC2)o1)C(=O)N1CCOCC1,54.5% (active)
11,COc1ccc(N=C2SC(C(=O)Nc3ccc(F)cc3)CC(=O)N2C)cc1 (stereo unspecified),20.6% (inactive)
12,Cc1ccccc1C(OCC(O)CN1CCCCC1CCO)c1ccccc1 (stereo unspecified),99.7% (active)
13,Cc1ccc(OCCCC(=O)NC(C)c2ccccc2)c(C)c1 (stereo unspecified),11.7% (inactive)
14,COc1ccccc1CNC(=O)C1Cc2ccccc2C(=O)O1 (stereo unspecified),-1.31% (inactive)
15,Cc1cccc(NC(=S)Nc2ccc3cn[nH]c3c2)c1,5.93% (inactive)
16,O=C(COC(=O)c1cc2c(s1)CCCC2)NCc1ccccc1Cl,-8.28% (inactive)
17,CC1CCN(c2ccc(C(=O)NCc3ccc4c(c3)OCO4)cc2[N+](=O)[O-])CC1,1.95% (inactive)
18,O=S(=O)(c1ccccc1)c1nc(-c2ccccc2F)oc1NCc1cccnc1,0.99% (inactive)
19,Cc1ccc(Oc2cnn(-c3ccccc3)c(=O)c2Br)cc1,46.6% (inactive)
20,Cc1cccc(C)c1NC(=O)C1CCCN1C(=O)OC(C)(C)C (stereo unspecified),-5.04% (inactive)
21,Cc1oc2cc([N+](=O)[O-])c(O)c([N+](=O)[O-])c2c1C(=O)c1ccc(Br)cc1,-8.1% (inactive)
22,O=C(Cc1cccc2ccccc12)Nc1ccc2oc(-c3ccccc3)nc2c1,40.6% (inactive)
23,O=C(Nc1ccccc1)Nc1ccccc1C(=O)NCc1ccco1,4.53% (inactive)
24,O=C(O)CCn1c(SCc2cc(=O)n3ccccc3n2)nc2ccsc2c1=O,-0.88% (inactive)

row,Structure (SMILES),inhibition
1,CC(NC(=O)COC(=O)c1ccc2c(c1)OCO2)c1ccccc1 (stereo unspecified),-3.45% (inactive)
2,COc1ccc(C(=O)NC(=S)NNC(=O)c2c(-c3ccccc3)noc2C)cc1,-0.99% (inactive)
3,Nc1cccc(-c2cc(-c3ccccc3)nc(-c3cccc(N)c3)n2)c1,64% (active)
4,CCCCN(CC(=O)NC(C)(C)C)C(=O)C(=O)Nc1ccc2c(c1)OCCO2,-6.64% (inactive)
5,O=C(CCC(=O)N1CCN(S(=O)(=O)c2ccccc2)CC1)NC1CCCc2ccccc21 (stereo unspecified),1.14% (inactive)
6,Cc1onc(C(=O)NN)c1C(=O)N1CCN(C(c2ccccc2)c2ccccc2)CC1,-5.09% (inactive)
7,COc1c(C)cc(C(=O)C2CCCN(S(=O)(=O)c3c(C)noc3C)C2)cc1C (stereo unspecified),6.97% (inactive)
8,c1ccc(-c2cc3c(NCC4COc5ccccc5O4)ncnc3s2)cc1 (stereo unspecified),98.8% (active)
9,COc1ccc(/C=C/CN2CCCC(C(=O)c3cc(F)ccc3F)C2)cc1 (stereo unspecified),81.1% (active)
10,CNCC(O)CN1CCN(c2ccccc2OC)CC1 (stereo unspecified),-6.68% (inactive)
11,CCOC(=O)CSc1nnc(NC(=O)c2cccc(S(=O)(=O)N3CCCC3)c2)s1,-6.49% (inactive)
12,CCCCSc1nc2ccccc2[nH]1,-4.2% (inactive)
13,S=C(Nc1ccc2c(c1)OCO2)N1CCCC1,-4.06% (inactive)
14,CCN(CC)c1ccc(/C=N/Nc2nc(C)cc(C)n2)c(O)c1,99.8% (active)
15,COc1ccc(C(=O)Nc2sc(C)c(C)c2CN2CCOCC2)cc1,-3.61% (inactive)
16,CCN1CCN(CCCCOc2ccccc2F)CC1,47.3% (inactive)
17,CC(O)c1nc2ccccc2n1Cc1ccc([N+](=O)[O-])cc1 (stereo unspecified),-2.56% (inactive)
18,O=C(NC1CCCC1)C(c1ccc(N2CCOCC2)cc1)N(C(=O)c1ccco1)c1ccccc1F (stereo unspecified),3.7% (inactive)
19,COc1ccc(CCNC(=O)CSc2nc(-c3ccc(OC)c(OC)c3)ccc2C#N)cc1,27.6% (inactive)
20,Cc1ccc(C(=O)O)cc1NC(=O)c1ccc(Cn2nc(C)c(Cl)c2C)o1,-7.15% (inactive)
21,CN(CCOc1ccc(Br)cc1)CC(=O)Nc1cccc(S(=O)(=O)NC2=NCCC2)c1,-1.24% (inactive)
22,O=C(Cn1ncc(N2CCCC2)c(Br)c1=O)c1ccc(Cl)cc1,1.31% (inactive)
23,Cc1cc(C)c([N+](=O)[O-])cc1-c1ccc(/C=N/NC(=O)c2nonc2N)o1,14.1% (inactive)
24,CCOC(=O)c1c(C)[nH]c(=S)c(C#N)c1-c1ccccc1,-3.7% (inactive)

row,Structure (SMILES),inhibition
1,C=CCn1c(CSc2nc3ccccc3s2)nnc1SCC(=O)NCc1ccco1,-0.85% (inactive)
2,O=C1Nc2ccccc2C12Nc1ccccc1S2 (stereo unspecified),-4.59% (inactive)
3,CCOC(=O)c1c(-c2cccc(C)c2)csc1NC(=O)c1c(-c2ccccc2)noc1C,1.98% (inactive)
4,CC(C)(C)NC(=O)c1cccc(NC(=O)Cc2ccc(Br)cc2)c1,94.5% (active)
5,CCn1nc(C)cc1C(=O)N1CCCC(C(=O)c2cccc(OC)c2)C1 (stereo unspecified),-7.56% (inactive)
6,COc1ccc(OCc2n[nH]c(=S)n2N)cc1,-7.89% (inactive)
7,Cc1cccc(C(=O)OC(C)CN2CCN(C)CC2)c1 (stereo unspecified),3.94% (inactive)
8,COC(=O)c1ccc(NC(=S)NN2CCOCC2)cc1,-9.83% (inactive)
9,Cc1ccc(-c2csc(SCC(=O)Nc3cc(C)on3)n2)cc1,-6.88% (inactive)
10,Cc1cccc(OCCCC(=O)Nc2ccc(S(=O)(=O)N3CCCC3)cc2)c1,44.8% (inactive)
11,O=C1c2cccnc2C(Nc2ccc(S(=O)(=O)N3CCCCCC3)cc2)N1Cc1ccccc1 (stereo unspecified),54.9% (active)
12,CN(C)CCCNC(=S)NCc1ccc(Cl)cc1,-5.52% (inactive)
13,CCCNC(=O)NC(=O)COC(=O)CC(NC(N)=O)c1ccc(Cl)cc1 (stereo unspecified),56.2% (active)
14,CCCCN(CC)CCCNC(=O)c1ccc(CSc2nc3ccncc3[nH]2)cc1,-5.43% (inactive)
15,COc1ccc(-n2cnc3cc(NCc4ccco4)ccc32)cc1,90.2% (active)
16,COc1ccc(NC(=O)/C(C#N)=C\c2cc(OC)c(OCc3ccc(C(=O)O)cc3)cc2Br)cc1,4.82% (inactive)
17,CCOC(=O)c1ccc(NC(=O)CSc2ncccn2)cc1,0.48% (inactive)
18,Cc1ccc(NC(=O)Cn2nc(C)c3ccccc3c2=O)c(C)c1,34.8% (inactive)
19,COCCNC(=O)c1ccc(-n2c(SCc3cccnc3)nc3ccccc3c2=O)cc1,-2.65% (inactive)
20,O=C(c1ccccc1)c1ccc(OCC(O)CN2CCCC2)cc1 (stereo unspecified),31.6% (inactive)
21,CC(Oc1cccc(NC(=O)c2cccs2)c1)C(=O)c1ccccc1 (stereo unspecified),16.5% (inactive)
22,O=C(c1ccccc1-c1ccccc1)N1CCOCC1,1.25% (inactive)
23,O=[N+]([O-])c1cc(Br)c(O)c(/C=N/Nc2nc3ccccc3s2)c1,-6.02% (inactive)
24,S=C(NC1CCCCC1)NN1CCOCC1,-1.39% (inactive)
